These results are taken from PMC7862700, “An all-to-all approach to the identification of sequence-specific readers for epigenetic DNA modifications on cytosine”.

Holding throughout (assay): DAPPL (digital affinity profiling via proximity ligation, sequencing); 10 mM Tris-HCl pH 7.5, 50 mM NaCl, 1 mM DTT, 4% glycerol, room temperature, 30 min; GST-TFs on glutathione beads, 16-mer random dsDNA library, 0.1% formaldehyde crosslink after washing; high values mean tight binding
The target of one experiment is T1, FLI1 (Homo sapiens, UniProt Q01543 1-452).
T1 sequence: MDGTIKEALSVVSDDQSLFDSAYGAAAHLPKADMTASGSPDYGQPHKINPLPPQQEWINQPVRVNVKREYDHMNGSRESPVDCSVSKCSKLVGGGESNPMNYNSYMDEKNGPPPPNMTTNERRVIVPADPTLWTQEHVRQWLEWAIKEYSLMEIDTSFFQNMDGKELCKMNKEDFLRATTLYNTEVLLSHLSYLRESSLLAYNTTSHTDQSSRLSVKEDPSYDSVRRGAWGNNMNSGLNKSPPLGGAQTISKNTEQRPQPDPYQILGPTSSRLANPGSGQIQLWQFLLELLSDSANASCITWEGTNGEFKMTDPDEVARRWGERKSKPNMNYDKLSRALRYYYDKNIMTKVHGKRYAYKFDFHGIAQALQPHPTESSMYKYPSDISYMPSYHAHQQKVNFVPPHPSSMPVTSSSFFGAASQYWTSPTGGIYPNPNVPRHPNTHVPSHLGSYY
The conditions noted are these: protein: recombinant; tags: N-terminal GST; dsDNA, one strand shown. In outline: (§1)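 The binding signal reported is, for every hexamer, its read frequency for a factor over its read frequency for the tag-only sample. Reads came from pools of yeast-expressed, GST-fused human transcription factors on glutathione beads, barcoded with DNA and mixed with that sample, which were incubated with 200 nmole of a random double-stranded 16-mer DNA library in Tris/NaCl/DTT/glycerol buffer at room temperature for 30 min. After washing, the pools were crosslinked with 0.1% formaldehyde, proximity-ligated with BsaI/T4 ligase for 1 h at 37 °C, PCR-amplified and sequenced on an Illumina NextSeq500.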

A further experiment addresses T2, ELK1 (Homo sapiens, UniProt P19419 1-428).
T2 sequence: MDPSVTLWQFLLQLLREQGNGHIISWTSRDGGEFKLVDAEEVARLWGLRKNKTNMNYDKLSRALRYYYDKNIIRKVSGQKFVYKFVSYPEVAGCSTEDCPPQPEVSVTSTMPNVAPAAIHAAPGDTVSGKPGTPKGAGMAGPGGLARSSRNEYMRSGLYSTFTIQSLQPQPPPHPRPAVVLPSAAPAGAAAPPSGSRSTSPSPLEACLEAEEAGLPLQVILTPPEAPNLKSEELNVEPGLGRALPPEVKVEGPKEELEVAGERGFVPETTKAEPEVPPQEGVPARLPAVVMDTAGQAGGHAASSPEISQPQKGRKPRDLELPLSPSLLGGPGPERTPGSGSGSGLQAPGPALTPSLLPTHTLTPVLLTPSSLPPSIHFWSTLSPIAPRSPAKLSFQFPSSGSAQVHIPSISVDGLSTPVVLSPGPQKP
The conditions noted are these: protein: recombinant; tags: N-terminal GST; dsDNA, one strand shown. In outline:
as §1

A further experiment addresses T3, GABPA (Homo sapiens, UniProt Q06546 1-454).
T3 sequence: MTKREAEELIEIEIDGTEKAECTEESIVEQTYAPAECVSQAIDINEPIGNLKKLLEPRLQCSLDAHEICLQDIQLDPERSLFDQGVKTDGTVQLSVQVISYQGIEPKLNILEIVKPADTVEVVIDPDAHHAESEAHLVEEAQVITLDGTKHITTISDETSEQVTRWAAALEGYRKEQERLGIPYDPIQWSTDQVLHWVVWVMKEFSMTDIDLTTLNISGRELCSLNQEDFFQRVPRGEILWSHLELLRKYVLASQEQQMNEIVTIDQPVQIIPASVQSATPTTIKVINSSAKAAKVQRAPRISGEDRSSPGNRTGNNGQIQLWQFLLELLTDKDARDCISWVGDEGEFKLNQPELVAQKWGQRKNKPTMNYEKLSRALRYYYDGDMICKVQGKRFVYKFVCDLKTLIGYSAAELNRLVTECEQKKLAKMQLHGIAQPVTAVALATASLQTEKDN
To be noted: protein: recombinant; tags: N-terminal GST; dsDNA, one strand shown. The essentials:
as §1

The next experiment addresses T4, ERG (Homo sapiens, UniProt P11308 1-479).
T4 sequence: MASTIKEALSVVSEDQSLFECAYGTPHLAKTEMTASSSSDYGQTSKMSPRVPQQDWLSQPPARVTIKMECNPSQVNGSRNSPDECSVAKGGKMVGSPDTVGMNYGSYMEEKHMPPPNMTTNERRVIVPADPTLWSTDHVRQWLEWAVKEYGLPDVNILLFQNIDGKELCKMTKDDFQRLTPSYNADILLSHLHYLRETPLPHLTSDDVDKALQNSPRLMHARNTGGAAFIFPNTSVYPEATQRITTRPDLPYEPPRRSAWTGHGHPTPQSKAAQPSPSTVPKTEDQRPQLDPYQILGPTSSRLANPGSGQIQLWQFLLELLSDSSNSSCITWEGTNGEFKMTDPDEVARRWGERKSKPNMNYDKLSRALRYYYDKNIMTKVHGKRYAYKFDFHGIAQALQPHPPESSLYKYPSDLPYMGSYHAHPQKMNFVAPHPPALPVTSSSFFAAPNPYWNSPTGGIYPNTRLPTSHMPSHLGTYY
To be noted: protein: recombinant; tags: N-terminal GST; dsDNA, one strand shown. The essentials: as §1

Another experiment has as its target ELF1 (Homo sapiens, UniProt P32519 1-619). The conditions noted are these: protein: recombinant; tags: N-terminal GST; dsDNA, one strand shown. In outline:
as §1

The target of another experiment is T5, EHF (Homo sapiens, UniProt Q9NZC4 1-300).
T5 sequence: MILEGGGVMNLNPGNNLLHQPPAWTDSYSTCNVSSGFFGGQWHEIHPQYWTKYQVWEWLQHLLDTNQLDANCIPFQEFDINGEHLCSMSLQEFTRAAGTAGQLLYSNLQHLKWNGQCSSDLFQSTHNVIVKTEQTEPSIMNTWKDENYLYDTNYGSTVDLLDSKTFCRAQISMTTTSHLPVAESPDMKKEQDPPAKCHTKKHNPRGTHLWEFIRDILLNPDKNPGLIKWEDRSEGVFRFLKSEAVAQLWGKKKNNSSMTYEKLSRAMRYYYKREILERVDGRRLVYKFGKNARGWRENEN
To be noted: protein: recombinant; tags: N-terminal GST; dsDNA, one strand shown. In outline:
as §1

A further experiment addresses SPI1 (Homo sapiens, UniProt P17947 1-270). To be noted: protein: recombinant; tags: N-terminal GST; dsDNA, one strand shown. The essentials: as §1
The next experiment deals with SPIB (Homo sapiens, UniProt Q01892 1-262). The conditions noted are these: protein: recombinant; tags: N-terminal GST; dsDNA, one strand shown. The essentials: as §1
In another experiment the target is T6, ELK3 (Homo sapiens, UniProt P41970 1-407).
T6 sequence: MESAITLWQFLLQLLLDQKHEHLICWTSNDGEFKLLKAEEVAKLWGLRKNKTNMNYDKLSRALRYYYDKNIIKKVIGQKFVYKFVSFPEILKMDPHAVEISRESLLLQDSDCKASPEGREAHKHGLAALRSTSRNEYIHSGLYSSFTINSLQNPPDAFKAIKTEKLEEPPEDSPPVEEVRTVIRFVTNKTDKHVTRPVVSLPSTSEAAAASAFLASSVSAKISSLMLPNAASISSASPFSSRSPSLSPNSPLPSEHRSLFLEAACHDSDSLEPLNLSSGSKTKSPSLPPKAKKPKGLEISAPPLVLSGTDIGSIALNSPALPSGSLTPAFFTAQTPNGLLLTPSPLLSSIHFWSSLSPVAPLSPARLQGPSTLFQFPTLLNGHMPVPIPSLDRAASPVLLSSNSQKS
The conditions noted are these: protein: recombinant; tags: N-terminal GST; dsDNA, one strand shown. In outline:
as §1

In another experiment the target is T7, FEV (Homo sapiens, UniProt Q99581 1-238).
T7 sequence: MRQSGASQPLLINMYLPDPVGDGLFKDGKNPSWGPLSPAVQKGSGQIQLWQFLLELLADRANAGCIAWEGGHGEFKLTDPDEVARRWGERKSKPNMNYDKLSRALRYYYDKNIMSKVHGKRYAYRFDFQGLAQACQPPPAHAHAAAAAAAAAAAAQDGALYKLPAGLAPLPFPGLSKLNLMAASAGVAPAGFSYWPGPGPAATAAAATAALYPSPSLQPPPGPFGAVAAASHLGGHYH
The conditions noted are these: protein: recombinant; tags: N-terminal GST; dsDNA, one strand shown. The essentials: as §1

The next experiment deals with ETV5 (Homo sapiens, UniProt P41161 1-510). The conditions noted are these: protein: recombinant; tags: N-terminal GST; dsDNA, one strand shown. In outline:
as §1

In the next experiment the target is HSF1 (Homo sapiens, UniProt Q00613 1-529). The conditions noted are these: protein: recombinant; tags: N-terminal GST; chain copies: 3; dsDNA, one strand shown. The essentials: as §1
For a further experiment, the target named is T8, SPIC (Homo sapiens, UniProt Q8N5J4 1-248).
T8 sequence: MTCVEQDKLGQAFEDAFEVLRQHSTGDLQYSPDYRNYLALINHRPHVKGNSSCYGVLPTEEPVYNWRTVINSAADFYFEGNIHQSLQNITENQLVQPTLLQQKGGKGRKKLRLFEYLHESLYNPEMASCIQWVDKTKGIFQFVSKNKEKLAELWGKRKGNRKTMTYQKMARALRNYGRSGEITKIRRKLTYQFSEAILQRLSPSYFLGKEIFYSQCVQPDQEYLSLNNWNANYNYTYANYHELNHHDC
To be noted: protein: recombinant; tags: N-terminal GST; dsDNA, one strand shown. The essentials: as §1

The target in the next experiment is ELF4 (Homo sapiens, UniProt Q99607 1-663). To be noted: protein: recombinant; tags: N-terminal GST; dsDNA, one strand shown. The essentials: as §1
The target in another experiment is T9, ELK4 (Homo sapiens, UniProt P28324-2 1-405).
T9 sequence: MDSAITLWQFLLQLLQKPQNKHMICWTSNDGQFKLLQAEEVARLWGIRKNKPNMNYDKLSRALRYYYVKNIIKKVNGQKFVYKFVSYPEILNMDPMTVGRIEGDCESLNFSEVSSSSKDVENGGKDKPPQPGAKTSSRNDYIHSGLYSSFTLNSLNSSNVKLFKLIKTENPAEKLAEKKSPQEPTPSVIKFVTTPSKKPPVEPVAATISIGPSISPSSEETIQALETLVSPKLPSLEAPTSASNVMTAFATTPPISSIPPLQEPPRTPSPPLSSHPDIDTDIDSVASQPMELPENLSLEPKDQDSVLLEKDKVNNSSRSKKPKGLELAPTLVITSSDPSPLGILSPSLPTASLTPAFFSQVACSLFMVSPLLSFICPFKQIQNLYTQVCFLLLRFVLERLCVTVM
To be noted: protein: recombinant; tags: N-terminal GST; dsDNA, one strand shown. In outline: as §1

The target of the next experiment is T10, ETV2 (Homo sapiens, UniProt O00321 1-342).
T10 sequence: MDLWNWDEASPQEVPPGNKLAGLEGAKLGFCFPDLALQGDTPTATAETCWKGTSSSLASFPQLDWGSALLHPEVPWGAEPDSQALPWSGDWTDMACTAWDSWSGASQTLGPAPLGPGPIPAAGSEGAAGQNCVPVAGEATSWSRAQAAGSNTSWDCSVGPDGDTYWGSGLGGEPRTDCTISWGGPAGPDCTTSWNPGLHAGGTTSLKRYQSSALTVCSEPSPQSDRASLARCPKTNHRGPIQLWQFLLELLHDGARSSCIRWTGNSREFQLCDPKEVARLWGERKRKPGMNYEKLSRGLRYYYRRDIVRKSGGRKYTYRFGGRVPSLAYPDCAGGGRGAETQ
The conditions noted are these: protein: recombinant; tags: N-terminal GST; dsDNA, one strand shown. The essentials:
as §1

Another experiment concerns the target T11, ELF3 (Homo sapiens, UniProt P78545 1-371).
T11 sequence: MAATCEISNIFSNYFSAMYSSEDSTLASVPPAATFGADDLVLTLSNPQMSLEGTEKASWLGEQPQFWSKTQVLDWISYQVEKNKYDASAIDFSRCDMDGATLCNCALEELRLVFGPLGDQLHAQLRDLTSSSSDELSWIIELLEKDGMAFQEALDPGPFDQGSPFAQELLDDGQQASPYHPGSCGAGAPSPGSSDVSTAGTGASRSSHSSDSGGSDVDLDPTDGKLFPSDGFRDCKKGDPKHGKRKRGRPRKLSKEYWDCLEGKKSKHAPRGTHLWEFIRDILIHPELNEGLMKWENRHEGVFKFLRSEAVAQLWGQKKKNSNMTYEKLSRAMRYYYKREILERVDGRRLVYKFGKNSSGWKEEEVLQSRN
The conditions noted are these: protein: recombinant; tags: N-terminal GST; dsDNA, one strand shown. The essentials:
as §1

For a further experiment, the target named is CRX (Homo sapiens, UniProt O43186 1-299). The conditions noted are these: protein: recombinant; tags: N-terminal GST; dsDNA, one strand shown. The essentials:
as §1

Another experiment deals with ETV1 (Homo sapiens, UniProt P50549 1-477). To be noted: protein: recombinant; tags: N-terminal GST; dsDNA, one strand shown. The essentials: as §1
Chain of ETV1 (P50549 whole entry): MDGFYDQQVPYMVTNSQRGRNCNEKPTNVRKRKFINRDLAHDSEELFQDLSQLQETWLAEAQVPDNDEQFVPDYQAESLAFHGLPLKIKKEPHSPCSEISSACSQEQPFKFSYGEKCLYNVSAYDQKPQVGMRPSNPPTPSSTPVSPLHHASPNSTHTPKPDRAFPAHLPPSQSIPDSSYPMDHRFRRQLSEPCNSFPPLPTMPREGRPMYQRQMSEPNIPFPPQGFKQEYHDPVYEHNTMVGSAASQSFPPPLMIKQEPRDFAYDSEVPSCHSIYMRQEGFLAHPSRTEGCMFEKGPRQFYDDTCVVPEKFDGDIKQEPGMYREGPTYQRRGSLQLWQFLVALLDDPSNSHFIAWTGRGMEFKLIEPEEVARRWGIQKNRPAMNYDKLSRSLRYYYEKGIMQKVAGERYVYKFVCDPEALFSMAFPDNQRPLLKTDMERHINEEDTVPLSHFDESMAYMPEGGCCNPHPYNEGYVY

Chain of HSF1 (Q00613 whole entry): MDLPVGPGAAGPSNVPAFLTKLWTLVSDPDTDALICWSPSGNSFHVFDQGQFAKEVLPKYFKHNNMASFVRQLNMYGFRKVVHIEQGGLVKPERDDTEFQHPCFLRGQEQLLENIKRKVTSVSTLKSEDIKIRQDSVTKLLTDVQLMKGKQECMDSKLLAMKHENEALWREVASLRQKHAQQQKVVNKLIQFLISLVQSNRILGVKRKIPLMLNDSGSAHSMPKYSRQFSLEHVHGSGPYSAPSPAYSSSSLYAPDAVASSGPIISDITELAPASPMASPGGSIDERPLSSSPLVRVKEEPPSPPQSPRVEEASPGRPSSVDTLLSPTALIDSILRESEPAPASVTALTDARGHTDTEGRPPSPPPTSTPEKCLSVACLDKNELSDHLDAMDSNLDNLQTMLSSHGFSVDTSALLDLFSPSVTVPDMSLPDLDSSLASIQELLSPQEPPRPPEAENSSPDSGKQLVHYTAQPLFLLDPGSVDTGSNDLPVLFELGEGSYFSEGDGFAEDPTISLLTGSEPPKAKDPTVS
Chain of CRX (O43186 whole entry): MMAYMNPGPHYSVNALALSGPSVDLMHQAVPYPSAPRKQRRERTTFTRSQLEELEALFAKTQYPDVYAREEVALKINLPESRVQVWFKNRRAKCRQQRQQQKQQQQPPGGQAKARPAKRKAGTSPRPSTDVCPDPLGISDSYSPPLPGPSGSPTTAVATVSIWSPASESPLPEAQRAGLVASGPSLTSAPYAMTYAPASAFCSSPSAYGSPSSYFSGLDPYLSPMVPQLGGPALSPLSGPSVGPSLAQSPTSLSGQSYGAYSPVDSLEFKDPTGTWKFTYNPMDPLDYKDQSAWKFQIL
Chain of ELF4 (Q99607 whole entry): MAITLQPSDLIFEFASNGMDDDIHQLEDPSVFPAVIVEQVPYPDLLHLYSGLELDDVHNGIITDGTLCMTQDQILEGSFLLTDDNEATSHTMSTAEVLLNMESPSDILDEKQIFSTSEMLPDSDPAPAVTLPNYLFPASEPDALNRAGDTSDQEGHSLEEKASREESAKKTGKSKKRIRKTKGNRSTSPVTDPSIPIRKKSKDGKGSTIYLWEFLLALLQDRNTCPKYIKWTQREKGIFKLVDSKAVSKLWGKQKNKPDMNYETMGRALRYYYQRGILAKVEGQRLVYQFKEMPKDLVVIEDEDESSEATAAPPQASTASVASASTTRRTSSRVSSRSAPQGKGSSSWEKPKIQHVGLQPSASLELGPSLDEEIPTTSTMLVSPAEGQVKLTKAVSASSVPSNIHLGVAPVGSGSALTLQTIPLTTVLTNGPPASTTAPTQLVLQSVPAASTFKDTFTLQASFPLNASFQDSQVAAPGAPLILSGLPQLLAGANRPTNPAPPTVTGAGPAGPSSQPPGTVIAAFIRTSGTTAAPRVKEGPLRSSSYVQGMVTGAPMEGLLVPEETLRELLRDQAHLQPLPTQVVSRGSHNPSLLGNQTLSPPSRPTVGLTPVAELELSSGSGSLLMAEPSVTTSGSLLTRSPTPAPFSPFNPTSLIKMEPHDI
Chain of SPIB (Q01892 whole entry): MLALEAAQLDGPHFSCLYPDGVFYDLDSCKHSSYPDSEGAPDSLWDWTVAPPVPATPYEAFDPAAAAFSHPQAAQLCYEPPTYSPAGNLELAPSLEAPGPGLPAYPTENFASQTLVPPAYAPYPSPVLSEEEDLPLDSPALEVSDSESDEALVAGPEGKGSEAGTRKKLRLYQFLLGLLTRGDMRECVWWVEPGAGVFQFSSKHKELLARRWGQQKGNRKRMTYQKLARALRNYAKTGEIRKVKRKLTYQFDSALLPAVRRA
Chain of ETV5 (P41161 whole entry): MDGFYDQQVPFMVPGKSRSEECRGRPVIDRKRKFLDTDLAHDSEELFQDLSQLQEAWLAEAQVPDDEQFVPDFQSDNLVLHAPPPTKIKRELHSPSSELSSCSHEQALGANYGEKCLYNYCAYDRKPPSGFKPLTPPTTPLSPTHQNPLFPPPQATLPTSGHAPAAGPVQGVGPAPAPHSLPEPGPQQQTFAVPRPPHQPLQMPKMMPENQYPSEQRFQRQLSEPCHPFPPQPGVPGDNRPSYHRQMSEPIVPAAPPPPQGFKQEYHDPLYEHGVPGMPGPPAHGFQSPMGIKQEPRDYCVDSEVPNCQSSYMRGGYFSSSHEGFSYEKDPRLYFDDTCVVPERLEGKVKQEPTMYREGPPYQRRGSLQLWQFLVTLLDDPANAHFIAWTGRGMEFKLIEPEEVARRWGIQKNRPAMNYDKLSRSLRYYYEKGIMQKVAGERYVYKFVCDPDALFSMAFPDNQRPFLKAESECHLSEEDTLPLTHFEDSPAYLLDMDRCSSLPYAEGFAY
Chain of ELF1 (P32519 whole entry): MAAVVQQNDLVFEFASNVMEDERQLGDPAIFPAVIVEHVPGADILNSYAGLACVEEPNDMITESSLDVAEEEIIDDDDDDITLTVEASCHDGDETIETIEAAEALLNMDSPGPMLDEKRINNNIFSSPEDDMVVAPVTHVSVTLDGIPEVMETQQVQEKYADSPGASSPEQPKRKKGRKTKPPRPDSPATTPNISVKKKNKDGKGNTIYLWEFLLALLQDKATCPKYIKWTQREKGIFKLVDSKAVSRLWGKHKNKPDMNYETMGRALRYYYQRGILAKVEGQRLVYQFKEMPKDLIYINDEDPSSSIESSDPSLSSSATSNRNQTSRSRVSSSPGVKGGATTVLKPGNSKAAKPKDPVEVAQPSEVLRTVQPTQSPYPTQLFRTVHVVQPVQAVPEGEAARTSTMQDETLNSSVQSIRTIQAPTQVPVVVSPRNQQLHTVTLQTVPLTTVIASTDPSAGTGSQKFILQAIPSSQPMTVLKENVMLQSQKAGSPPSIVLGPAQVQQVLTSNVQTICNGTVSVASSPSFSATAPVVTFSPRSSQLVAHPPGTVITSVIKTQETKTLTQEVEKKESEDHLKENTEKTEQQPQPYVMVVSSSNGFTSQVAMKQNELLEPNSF

For AACGAA, the binding signal is 1.07 fold enrichment (6-mer frequency, TF over GST control) with FLI1; 1.14 fold enrichment (6-mer frequency, TF over GST control) with ELK1; 1.15 fold enrichment (6-mer frequency, TF over GST control) with GABPA; 1.15 fold enrichment (6-mer frequency, TF over GST control) in the experiment with ERG; 1.18 fold enrichment (6-mer frequency, TF over GST control) with ELF1; 1.15 fold enrichment (6-mer frequency, TF over GST control) with EHF. Further, the binding signal with SPI1 was 1.14 fold enrichment (6-mer frequency, TF over GST control); in the experiment with SPIB, 1.19 fold enrichment (6-mer frequency, TF over GST control); in the experiment with ELK3 it was 1.13 fold enrichment (6-mer frequency, TF over GST control); with FEV, 1.15 fold enrichment (6-mer frequency, TF over GST control); with ETV5, 1.22 fold enrichment (6-mer frequency, TF over GST control); with HSF1, 1.33 fold enrichment (6-mer frequency, TF over GST control). Moreover, the binding signal with SPIC is 1.2 fold enrichment (6-mer frequency, TF over GST control); in the experiment with ELF4, 1.1 fold enrichment (6-mer frequency, TF over GST control); with ELK4, 1.13 fold enrichment (6-mer frequency, TF over GST control); with ETV2, 1.11 fold enrichment (6-mer frequency, TF over GST control); with ELF3, 1.19 fold enrichment (6-mer frequency, TF over GST control); in the experiment with CRX, 1.08 fold enrichment (6-mer frequency, TF over GST control). Besides, the binding signal with ETV1 was 1.09 fold enrichment (6-mer frequency, TF over GST control).
